± gives the standard deviation of the averaged measurements. The full ranking holds about 25,000 sequences; the median of “ln(normalized median fluorescence intensity)” is about 7.9, and the highest 2% start at about 11. The list comes from a sample in which the highest values are over-represented; it also holds similar and randomly drawn sequences.
tested on: PfAP2-I AP2 domain 3 (GST-tagged); experiment: gcPBM binding intensity (ln(normalized median fluorescence intensity)); higher = stronger DNA binding
Outline: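 Plasmodium falciparum DNA-binding domains carrying a GST tag were expressed in E. coli and applied for 1 h, at about 25 μg on average, to an Agilent 4 × 180k array. The array held primer-extended double-stranded 36-bp intergenic genomic probes together with negative controls, and binding took place in 1× PBS with 1% milk, 0.2 mg/ml BSA, 0.5% salmon testes DNA and 0.03% Triton X-100. An Alexa488 anti-GST antibody detected bound protein, and the array was scanned at 488 nm. Binding intensity is taken as the highest Masliner-normalised natural-log median intensity across replicate spots of either probe orientation.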

Row | Sequence | gcPBM binding intensity (ln)
1 | TCGTGCATAAATCATACACACACACCGATATATATA [CACACA_site8767] | 11.3 ± 0.67
2 | AATATATATAAAAAAGTGCATTAGGATAACCATATA [GTGCAC_site9590] | 11.2 ± 0.57
3 | TTTGTGGTTACATGTGCACACACTTATTTCGTTCTT [CACACA_site1435] | 9.38 ± 0.4
4 | TTTATTTTCCAAAGGGTGCACATAGTTGAAACGATA | 11.1 ± 0.44
5 | TTTTGAATTAAACAAGCATGCTTTATTTACTTCTTA [TGCATGCA_site289] | 7.59 ± 0.86
6 | TTGAAAAATGAGCACACACACAAATACATACATATT [CACACA_site3231] | 7.97 ± 0.36
7 | TTAATATTAATATATTGTACATATATGCACATATTT [XGTACX_site6569] | 9.1 ± 0.18
8 | ATATTTTATTTTAATACACACAAGTTATATAACCAC [CACACA_site6508] | 8.19 ± 0.48
9 | AATTTAATATAATGCACACATAAAAAAAAAAAATTC [CACACA_site1504] | 11 ± 0.61
10 | TATATATATATATGTATGCACTTTAATTTTATAAGG | 9.85 ± 0.26
11 | ACATATATTGTACATACACACCTATATAAATATCCT [CACACA_site7503] | 8.24 ± 0.54
12 | TTCATTAAATAGAACAAAATAATAATATAACAACAA [GTGCAC_negctrl_site116] | 7.74 ± 0.53
13 | ATTTTTATTCAGTTCACACACGCTTTAATATTATAT [CACACA_site3465] | 8.3 ± 0.58
14 | TGCACAAAATTATGCACACACCTAAAATTAATTTTT [CACACA_site5596] | 9.98 ± 0.32
15 | TAGCTTATTAATATCATACACACATAGATATATTTA [CACACA_site3105] | 7.5 ± 0.54
16 | AAAATATAATATAATGCACACATAAAACAAAAAAAA [CACACA_site8989] | 10.7 ± 0.67
17 | TATTCTTCAATTTAAAGTACAAAAATTACTATACTT [XGTACX_site6599] | 7.58 ± 0.28
18 | GTTTATCACAGCCACGCACACATAATATCTGTATAT [CACACA_site5929] | 8.18 ± 0.59
19 | TTCTCATTCAAATTAGTGCATTTTTGTTATTACATT | 9.81 ± 0.2
20 | ATATATATATATAATGCACACATTATAAATTATGTA [CACACA_site5802] | 11.1 ± 0.26
21 | TTAATATATTATCTGGTGCATAAACACGTTATACCT | 11.3 ± 0.64
22 | ATTAATAATCGAAAGGTGCACTTTGATTTGATAACA | 11.2 ± 0.3
23 | ACAAAATTTACAAAATGTACAAAATTTACAAAGTAT [XGTACX_site6463] | 7.54 ± 0.56
24 | AAAAAATATACATATACACACATATGTATATATAAT [CACACA_site8676] | 7.57 ± 0.31
25 | TAAGAAATAAATAGTACACACATAGACACCCACCGA [CACACA_site1516] | 8.86 ± 0.15

Row | Sequence | gcPBM binding intensity (ln)
26 | AGAAGAAATATGTAAAAAATTTTATATTCACACACA [GTGCAC_negctrl_site441] | 8.15 ± 0.33
27 | GCATATATGGATATATAGGTATATATAAATGCAATA [GTGCAC_negctrl_site24] | 7.82 ± 0.71
28 | TATAATATGACAAGAAGTACATATATTTACATATAT [XGTACX_site1571] | 7.54 ± 0.29
29 | AATTTGTAAAATAAGGTGCGTATAAAAAATTATATT [GTGCAC_site9676] | 9.71 ± 0.2
30 | TGAACATCATTTTTATGTACACACACATATACGTTG [XGTACX_site3864] | 7.96 ± 0.28
31 | GTATAAAAGTAACTAGTGCATTACATATGAATAAAA | 11.4 ± 0.6
32 | AAATCCATATAGGATTGTACATATATTATATATATA [XGTACX_site8818] | 8.46 ± 0.39
33 | CAGTTGTTAATTTGTGTGCACCAAATATTATACATA | 11 ± 0.33
34 | TAATATATAACGTGCACACACACATTTACGTATGAA [CACACA_site1832] | 10.86 ± 0.064
35 | TGCAAAAAATTCCACACACACACACGCATATAAATA [CACACA_site6696] | 7.95 ± 0.38
36 | ACACATACATACATATGTACATATATACATATATAC [XGTACX_site5559] | 8.45 ± 0.83
37 | TTTTTTTTTTTGTGTGCATGTGCTAGGAAAGGTAGG [TGCATGCA_site330] | 8.85 ± 0.11
38 | TTAACTTTTTTATATGCACACATAAACAAGGATATA [CACACA_site8932] | 9.57 ± 0.3
39 | TGAATTTAGATATATACACACAAAAGTATATACAAT [CACACA_site2804] | 7.53 ± 0.54
40 | ATTCAATATATATACACACACACTTTTAATAATTAA [CACACA_site3770] | 8.1 ± 0.43
41 | GTGCTAAAAGTATATGCACACACATATATATGCACA [CACACA_site8472] | 10.9 ± 0.55
42 | ACATAATTATTATGCACACATATTTTTATGTATTTA [CACACA_site698] | 10.3 ± 0.48
43 | AATTAACCCTAATTTTGTACATATTCCTTTTCTCAT [XGTACX_site46] | 7.92 ± 1
44 | AAGTTATATTTGTGTACACATAATTTTATACTAATA [CACACA_site5553] | 8.82 ± 0.33
45 | TTTGTTTTTCATAGTGCACACATAACCAAAAATAGT [CACACA_site9030] | 11.3 ± 0.46
46 | TATAATTTATTAAGGGGTACATATATTTCATGATAA [XGTACX_site5141] | 7.88 ± 0.37
47 | AAAAAAAAAAAAATGGTGCAACTTTGTTAAAGGAAA [GTGCAC_site9950] | 9.56 ± 0.12
48 | TTTTCTATTTAATTGGTGCACTGATATATACACATA [GTGCAC_site9533] | 11.3 ± 0.54
49 | AATAAATATAGGAATACACACAATATAAATGTATTG [CACACA_site3366] | 7.5 ± 0.62
50 | TAATTATTTTAAAAAGTGCATTAAAAGATATTAAAT [GTGCAC_site9694] | 11.4 ± 0.56

Row | Sequence | gcPBM binding intensity (ln)
51 | TATTTCTTATTACATACACACATATACATAGATGAC [CACACA_site5729] | 8 ± 0.55
52 | AAAACAAACAAAAAAAAAAAAAAAAATATCAATCTA [TGCATGCA_negctrl_site203] | 7.01 ± 0.52
53 | TTTTTTTTTATAAATACACACGTACGGGTGCATAAC [CACACA_site8444] | 10.9 ± 0.73
54 | ATTCAATATTTATACACACACACTTTTAATAATTAA [CACACA_site7725] | 8.05 ± 0.55
55 | AATATTTTTTTATAAACACACATATATATAAATATA [CACACA_site3524] | 7.89 ± 0.33
56 | TAAATTAAAAAAAAAAACAAAAAAAAAGCAACAAAA [CACACA_negctrl_site1318] | 7.67 ± 0.57
57 | TTATATAAAGAATGTACACACAGAAATGCACAGACA [CACACA_site5288] | 9.43 ± 0.29
58 | GCTGAAAGGATAAAGGTGCATATTTTTTAAAAAATT [GTGCAC_site9487] | 10.4 ± 0.28
59 | TTTTTTATTGTGATACGTATATTATTTTATGATAAA [CACACA_negctrl_site1591] | 8.04 ± 0.6
60 | TATATGTATGTTTGTGTGCACACATAAATATTATAT | 9.79 ± 0.042
61 | AATCATTTATTGATGGTGCAATATACCATCTAATGA [GTGCAC_site9440] | 11.4 ± 0.76
62 | AATTTTCCATAGATTGTGCACAAATTTTTATTTTGT | 10.9 ± 0.2
63 | TTTCTCCATATTAAAGTGCATTAATAACAAAAATAA [GTGCAC_site9934] | 11.4 ± 0.81
64 | TTCTTTGTAGTATATTAACACACAACTGTTTATAAT [CACACA_site9305] | 8.02 ± 0.59
65 | AAAAAGGTTAAGGTAGTGCATAATAAAGAATATTAA | 11 ± 0.45
66 | TATAAAAATGTGCACACACACACATATTTATATTTA [CACACA_site6826] | 9.365 ± 0.007
67 | TTTAAATATAATTGGAGTACTTATAATATATATATA [XGTACX_site7247] | 8.97 ± 0.12
68 | AGTAATAGTTTGTGCACACTCAAGTATATCATATAT [CACACA_site4034] | 10.9 ± 0.24
69 | TATCCCTTAGAATACACACCCATATGAGGGTGAACT [CACACA_site5610] | 7.76 ± 0.26
70 | TATATATATATGTGCACACATAATAAAAAAAAAAAT [CACACA_site3831] | 10.3 ± 0.11
71 | TGTCCAATTTTTTATCGTACATAATATATAAATAAA [XGTACX_site1705] | 8.01 ± 0.33
72 | ATGTTAATAACTTGTGGTACTGTTATAATTTAGTAA [XGTACX_site2114] | 7.71 ± 0.42
73 | ATCAAATTTGGACATGCATGTGTGTGTAAAACCATG [TGCATGCA_site309] | 8.52 ± 0.41
74 | ATATATATATATATATGTACATATTATTATTTTGAT [XGTACX_site4752] | 9.22 ± 0.49
75 | ATATGAAACATGAAGGTGCATAATGTGTATATTTAT | 11.3 ± 0.69

Row | Sequence | gcPBM binding intensity (ln)
76 | ATATCGGGTGCATTAACACACATTTATTTGAATAAA [CACACA_site2350] | 11.7 ± 0.79
77 | TATATCATATAAAACCGTACATACATACTTAATTGT [XGTACX_site6822] | 7.8 ± 0.29
78 | AATGTACGTTTTATAACACACACACTAATAAAAAAA [CACACA_site9286] | 8.23 ± 0.36
79 | ATATTATATCTAATCGTGCACAACTGTACATTTGTC | 10.5 ± 0.12
80 | ATATATATTATGTGTGTGCACTTTTGTTATTATTAT | 9.83 ± 0.014
81 | AAATTTAAAAATAAAGAACACACATATGTAAAATAT [CACACA_site9252] | 7.91 ± 0.76
82 | TATATATATATGTAATGTACATAAATTTTATACCTT [XGTACX_site6991] | 9.27 ± 0.53
83 | ATAGTTACACAATGGTGTACAAGTCAATATATTTCT [XGTACX_site4614] | 7.95 ± 0.33
84 | TTATATCAAGGGAATGCATGCATATCGTTTTGTATT [TGCATGCA_site327] | 7.68 ± 0.88
85 | TTTTTTTGTTAAAAGGTGCTAATATATATAAGTGCT | 10.1 ± 0.45
86 | TTTTCTTAAAAAATCAAACACACATATATATATACA [CACACA_site2297] | 7.6 ± 0.51
87 | TAAAAATTCAATTGCACACGCACATATTTTAATAAG [CACACA_site2014] | 8.8 ± 0.057
88 | TTTAATTTGATAGACACATGCACACGTGCAATACTT [TGCATGCA_site777] | 10.95 ± 0.021
89 | ATGTTTGAGCCTAAGGTGCATATAAAAATATATGTG [GTGCAC_site9690] | 11 ± 0.66
90 | TATAAGAATGACAAGTGTACATATCAAATATATTAG [XGTACX_site7113] | 7.77 ± 0.38
91 | TAAATGCACATATACACACACCCAATTTTAAGTTTT [CACACA_site7428] | 9.31 ± 0.3
92 | AATAATACATCCTTAGTGCAGAAATAAAAATTAAGC [GTGCAC_site9955] | 9.76 ± 0.24
93 | ATATATATAATATGATGTACTATTTTGATAAAAAAT [XGTACX_site3975] | 8.23 ± 0.54
94 | TTTAGATATATGGTAGTGCATAATAAAAATATAGCC [GTGCAC_site9449] | 11.1 ± 0.67
95 | TGAAAAAAAAAATGCACACGCATACAGATAATATGT [CACACA_site4526] | 8.62 ± 0.51
96 | TACAATGAAAAAATAACATGCAATTATATTTCTCTT [TGCATGCA_site833] | 8.23 ± 0.74
97 | ATATATATATATATATGTACTTATAAGGTATATTTA [XGTACX_site3327] | 9.35 ± 0.52
98 | AAAAAAAAAAAAAAAGTGCATATATAAATATTGTAT [GTGCAC_site9459] | 10.1 ± 0.18
99 | ATGTTATAAGATTTATGTACACACATATACACACCT [XGTACX_site1316] | 8.35 ± 0.21
